Growth data for 15 compounds are collected here from PubChem BioAssay (NCI).

Test in all cases: NCI-60 one-dose screen, 48 h (100 = growth as untreated, 0 = no growth, -100 = all killed)
Conditions in all cases: 10 µM unless noted

For assay [1], the system named is DU-145 prostate.
Assay [2] has as its system K-562 leukemia.
The subject of assay [3] is MALME-3M melanoma.
For assay [4], the system named is MDA-MB-231 breast.
The subject of assay [5] is RXF 393 renal.
The subject of assay [6] is SF-268 CNS.
The subject of assay [7] is SF-295 CNS.
The subject of assay [8] is SF-539 CNS.
Assay [9] has as its system M14 melanoma.
For assay [10], the system named is UACC-257 melanoma.

SMILES strings stand for the structures. About 83,000 compounds went through this panel and 20% of them were active in at least one assay; those are over-represented in the sample as a whole.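 Negative percent growth values reflect cell death: -40 means 40% of the cells present at the start died, and -100 means all died.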 Unmarked numbers belong to inactive results. Activity calls are given as the source filed them. The calls were made as follows: active = growth percent below 10; inactive = the rest.

Turning to `CCCCOP(=O)(OCCCC)C(C(=O)OCC)C(CC(=O)OCC)C(=O)OCC` (stereo not given), the growth was 122% in assay [1]; 109% in assay [2]; 125% in assay [3]; 100% in assay [4]; 93.4% in [5]; 109% in assay [6]. Further, the growth is 101% in assay [7], 91.4% in [8] and 114% in assay [9].
As for `COc1cccc(/C=C2\Cc3ccccc3C2=O)c1`, the growth in [1] is 104%; in assay [2] it was 93.8%; in [3], 97%; in assay [4], 104%; in assay [5], 103%; in assay [6], 109%. Further, the growth is 94.6% in assay [7], 101% in assay [8] and 109% in assay [9].
As to `c1cc[n+](Cc2ccnc3ccccc23)cc1`, the growth in [1] was 117%; in assay [2], 71.3%; in [3] it was 114%; in [4], 98.9%; in [5] it was 90.3%; in assay [6] it was 106%. Also, the values for the growth in assay [7], in assay [8] and in [9] were 95.9%, 89.3% and 101%, respectively.
Consider `COC(=O)[C@H](Cc1cn(C)cn1)NC(=O)[C@@H](NC(=O)Nc1cc(C(F)(F)F)cc(C(F)(F)F)c1)C(C)C`, for which the growth was -97.1% [100 µM] (active) in assay [1]; -53.5% [100 µM] (active) in assay [2]; -90.5% [100 µM] (active) in assay [3]; -90.2% [100 µM] (active) in assay [4]; -83.3% [100 µM] (active) in assay [5]; -89.4% [100 µM] (active) in [6]. Also, the results for the growth in assay [7], in [10] and in assay [9] were -91% [100 µM] (active), -95.9% [100 µM] (active) and -92.8% [100 µM] (active), respectively.
For the compound `Cc1ccc(C(NC(=O)c2ccccc2)c2ccc3cccnc3c2O)cc1` (stereo not given), the growth in assay [1] is 20.7%; in assay [2] it was 10.1%; in assay [3], 19.9%; in [4] it was 16.5%; in assay [5] it was 41.8%; in assay [6] it was 8.85% (active). Moreover, the growth in assay [7] is 10.3%; in assay [8], 7.53% (active); in [9] it was -22.9% (active).
On to `O=Cc1ccccc1C(=O)O`, for which the growth in [1] is 103%; in [2], 90.5%; in [3] it was 103%; in [4], 109%; in [5] it was 125%; in [6] it was 96.3%. For the same compound, the figures for the growth in [7], in [8] and in [9] were 96.9%, 94.8% and 101%, respectively.
Turning to `N#Cc1ncc(-c2ccc(C(F)(F)F)cc2)c(NC2CCCCCC2)n1`, the growth in assay [1] is 60.5%; in [2] it was 13.6%; in assay [3] it was -49.2% (active); in [4], 56.3%; in assay [5], 36.6%; in [6], 39.3%. In addition, the figures for the growth in assay [7], in assay [8] and in [9] were -29.5% (active), 74.4% and 22.4%, respectively.
In the case of `CCCCNCCCN(CCCC)CCCNCCCC`, the growth was 114% in assay [1]; 102% in [2]; 104% in assay [3]; 90.1% in assay [4]; 96.6% in assay [5]; 110% in assay [6]. Further, the growth in [7] was 94.4%; in assay [8], 103%; in [9], 94.2%.
As to `Oc1c(N=Nc2nn[nH]n2)ccc2ccccc12`, the growth in assay [1] was 96.6%; in assay [2] it was 97.2%; in [3], 9.84% (active); in [4], 60.4%; in [5], 87.4%; in [6], 93.8%. Besides, the results for the growth in assay [7], in assay [8] and in assay [9] were 65.4%, 95.3% and 62.1%, respectively.
Regarding `COc1ccc2[nH]c(=O)c(CNc3ccc(Nc4nccc(-c5ccc(Cl)cc5)n4)cc3)cc2c1`, the growth in [1] was 84.8%; in assay [2] it was 68.6%; in [3] it was 97.7%; in [4], 84.9%; in [5] it was 101%; in assay [6], 71.9%. Besides, the growth was 110% in assay [7], 104% in [8] and 111% in assay [9].
With `CC(=O)/C(=C/c1ccc(Cl)cc1)C(=O)c1ccccc1`, the growth in assay [1] was 99.6%; in assay [2], 61.8%; in assay [3], 103%; in assay [4], 96.1%; in assay [5], 100%; in assay [6], 82.8%. Besides, the growth in assay [7] is 60.2%; in assay [8] it was 101%; in [9] it was 86%.
For the compound `O=C1Nc2ccc(Cl)cc2/C1=C/c1cccs1`, the growth in assay [1] was 105%; in assay [2] it was 103%; in assay [3], 95.9%; in assay [4], 70.6%; in assay [5], 94.3%; in [6], 88.8%. Also, the growth was 94.3% in assay [7], 85.3% in assay [8] and 101% in assay [9].
Take `CN1CCN(CCCOc2ccc3ncnc(Nc4ccc(OCc5cccc(F)c5)c(Cl)c4)c3c2)CC1`: the growth was 18.8% in assay [1]; -26.9% (active) in assay [2]; -78.6% (active) in assay [3]; -78.7% (active) in [4]; -80.4% (active) in assay [5]; -43% (active) in assay [6]. Also, the growth in [7] is -57.4% (active); in assay [8], -88.9% (active); in assay [9] it was -83.4% (active).
For `O=C1c2cccc3c([N+](=O)[O-])ccc(c23)C(=O)N1CCCCl`, the growth is -82.1% [100 µM] (active) in [1]; -25.8% [100 µM] (active) in assay [2]; -73.9% [100 µM] (active) in assay [3]; -93.1% [100 µM] (active) in [4]; -83.3% [100 µM] (active) in [5]; -78.9% [100 µM] (active) in assay [6]. In addition, the growth was -92% [100 µM] (active) in assay [7], -97% [100 µM] (active) in assay [10] and -85.6% [100 µM] (active) in assay [9].
For `Cn1ccnc1C(=O)/C=C/c1ccc(C(=O)Nc2nc3ccccc3[nH]2)cc1`, the growth in assay [1] was -13.7% (active); in assay [2] it was 2.24% (active); in [3] it was 72.7%; in assay [4], 19.3%; in assay [5], 2.67% (active); in [6], 40.2%. The growth in assay [7] is 64.9%; in assay [8] it was 9.47% (active); in [9], 71.1%.
